aSyn UTR act = Activators working through SNCA 5'UTR binding (MLPCN); alpha-synuclein 5'UTR reporter, activators screen; activity score, % (tested at 7.5 µM), hits read low; 300,000 tested, 7.1% active; AID 1814; in the data active = activity score below about -60%
Numbers stand for hits; – = inactive. Not all results are given here.

SMILES | aSyn UTR act
CCN(C(=O)c1cc2cc3ccc(C)cc3nc2o1)c1ccc(OC)cc1 | -307
Cc1nc2ccc(NC(=O)COc3ccccc3F)cc2s1 | -132.9
COc1cccc(/C=N/Nc2ccc(C(=O)O)cc2)c1O | –
O=C(O)c1ccccc1C(=O)Nc1ccc(-c2csc(-c3ccccc3)n2)cc1 | -64.3
Fc1ccc(/C=C\c2nccc3c2[nH]c2ccccc23)cc1 | -139
Cc1cc(N2CCOCC2)nc2ccc(NC(=O)CCC(=O)N3CCC(C)CC3)cc12 | -105
Oc1[nH]c2ccccc2c1/C=N/c1nccs1 | -145
CCC(=O)N1CCN(c2nc3ccc(Br)cc3s2)CC1 | -117
Cc1cc(NC(=O)c2ccccc2)ncc1NC(=O)c1ccco1 | -115.3
Cc1ccccc1NC(=O)N1CCCC(c2nc(-c3ccc(C(C)C)cc3)no2)C1 (stereo not given) | -205
CCOC(=O)c1sc(NC(=O)Nc2ccccc2F)nc1C | –
Nc1ccc(Nc2nc(-c3ccncc3)cs2)cc1 | -135.1
c1cnc2nc(-c3ccc4c(c3)OCO4)cn2c1 | -93.2
O=C(O)c1ccc(N/N=C/c2ccc3nccnc3c2)cc1 | –
Nc1c(-c2ccc3c(c2)OCCO3)oc2ccccc2c1=O | -144.6
O=C(Nc1cc(C(F)(F)F)ccc1N1CCOCC1)c1ccc2ccccc2n1 | -80.2
COc1nc(-c2ccccc2)ccc1-c1noc(-c2cccs2)n1 | -198.0
O=C(Nc1ccccc1Br)c1ccc2nccnc2c1 | -113.5
Cc1nc2c(s1)sc1ccccc12 | -76.1
CSc1ccc(/C=N/NC(=O)c2cccs2)cc1 | -185
COc1cc2cc(C#N)c(SCC(=O)N3CCOCC3)nc2cc1OC | -74
c1ccc(-c2ncc3c(ccc4ccccc43)n2)cc1 | –
Cc1cc(N(CCO)CCO)ccc1N=Nc1cc(F)ccc1F | -137.4
O=C(Nc1nccs1)c1ccc2ccccc2c1 | -114.2
O=C(O)c1ccc(N/N=C/c2cn(Cc3ccc(F)cc3)c3ccccc23)cc1 | -68.9
SMILES | aSyn UTR act
CC(=O)[C@]1(O)Cc2c(O)c3c(c(O)c2[C@@H](O[C@H]2C[C@H](N)[C@H](O)[C@H](C)O2)C1)C(=O)c1ccccc1C3=O | –
CC(C)(C)c1ccc(SCCc2ccccn2)cc1 | -127.4
O=C(CSc1nnc(-c2ccc(O)cc2)o1)Nc1ccccc1 | -100.2
CSc1ccc(/C=C(/NC(=O)c2ccccc2)C(=O)N2CCN(C)CC2)cc1 | -147
N#C/C(=C\c1cc(Cl)c(OCc2ccc(Cl)cc2)c(Cl)c1)C(N)=O | -143
COc1ccc(-c2noc(-c3ccc4c(c3)OCO4)n2)cc1 | -71.5
CCc1ccc(N=c2c([N+](=O)[O-])nn(-c3ccccc3)n2O)cc1 | -88.2
O=C(COC(=O)C1CC1)Nc1ccc(N=Nc2ccccc2)cc1 | -118.9
Cc1[nH]n(-c2nc(-c3cccc([N+](=O)[O-])c3)cs2)c(=O)c1C | -135
Nc1ccc(-c2nc3ncccc3o2)c(O)c1 | -176
O=C(Nc1ccccn1)C(=O)Nc1ccccn1 | -95.2
Fc1ccc(-c2nnsc2Sc2ccccn2)cc1 | -84
COc1cccc(NC(=O)Nc2cc(C)on2)c1 | -93
CCN(CC)CCCNC(=O)CCC(=O)Nc1ccc2nc(N3CCC(C)CC3)cc(C)c2c1 | -61.6
O=C(N/N=C/c1ccc(OC(=O)c2ccccc2Cl)cc1)c1ccccn1 | -112
COc1cccc(NC(=O)CCC(=O)Nc2ccc3nc(N4CCOCC4)cc(C)c3c2)c1 | -148.9
Cn1cc(Cl)cc(C(=O)Nc2ccccc2)c1=O | -133.2
Fc1ccc(CSc2nc3ncccc3[nH]2)cc1 | -105
O=C(CSc1nnnn1-c1ccccc1)c1ccco1 | -62.6
Cc1ccc(/C=C2\SC(=S)N(CCCC(=O)NC3CCCC3)C2=O)cc1 | –
CC(=O)Nc1ccccc1C(=O)C(=O)Nc1ccc(Cl)cc1 | -105.8
C=CCn1c(=O)c(C(=O)Nc2ccccc2C)c(O)c2ccccc21 | -155.5
O=C(NCCc1ccccc1)Nc1ccc(Cl)cc1 | -178.1
Cc1oncc1-c1csc(-c2ccccc2)n1 | -82.0
CN(C)S(=O)(=O)c1ccc2nc(NC(=O)c3cccs3)sc2c1 | -108
SMILES | aSyn UTR act
O=C(N/N=C/c1c[nH]c2ccccc12)c1cccs1 | -127.2
Cc1nc2cc(C(=O)O)ccc2s1 | -177
CCc1cccc(NC(=O)Nc2cccs2)c1 | -243
Cc1cccc(C)c1OCc1cc(C(=O)N2CC3C[C@@H]4CC2C[C@H](C3)C4)no1 | -117.3
O=C(/C=C/c1ccnc2ccccc12)c1cccs1 | -79.9
CC(=O)c1ccccc1OC(=O)c1ccc(-c2ccccc2)cc1 | -78
COCCCNc1nc(N)c([N+](=O)[O-])c(NC2CCCCC2)n1 | –
Cc1cc2ncn(/N=C/c3ccc([N+](=O)[O-])o3)c2cc1C | -121.7
Cc1cc(=O)c2cc3nc(-c4cccnc4)oc3c(Br)c2o1 | -67.4
CCc1nnc(NC(=O)c2ccc(S(=O)(=O)N(C)c3ccccc3)cc2)o1 | –
CN(C)C=Nc1ccc2nc3c(cc2c1)[nH]c1ccccc13 | -232.7
CCCCNC(=O)CCC(=O)Nc1ccc2nc(N3CCCCC3)cc(C)c2c1 | -141.2
Fc1ccccc1/C=N/Nc1ncnc2ccccc12 | -241.1
Nc1ccc(-n2cc(-c3ccccc3)[nH]c2=S)cc1 | -85.6
CCCN1CCC(=O)N([C@H](CSc2ccc(Br)cc2)c2ccccc2)CC1 | -120
CCOC(=O)c1cc2c(nc1NC(=S)NCc1ccccc1)CCCC2 | -107.0
Cc1cccc(COc2ccc(/C=N/NC(=O)c3nnn(-c4nonc4N)c3CN3CCCCC3)cc2)c1 | -101
CC(C)OC(=O)c1ccc(NC(=O)c2ccco2)cc1 | -140
Nc1cc2c(cc1O)CCCC2 | -90.5
CC(=O)NC(=S)Nc1ccc(NC(=O)COc2ccc(Cl)cc2Cl)cc1 | -62.2
Cc1csc(=N)n1-c1ccc(Cl)cc1 | -144.5
COc1ccc(OC(=O)c2c(C)nn(-c3ccccc3)c2C)cc1 | -103
Cc1cc(C)cc(C(=O)Nc2ccc(N3CCCC3)cc2)c1 | -120.5
O=C(CC(=O)c1ccccc1)Nc1ccccc1 | -110
O=C(Nc1ccc(N2CCCC2)c(Cl)c1)c1ccc(Br)o1 | -177.0
SMILES | aSyn UTR act
Cc1ccc(OCc2cn3cccnc3n2)cc1 | -61.6
Cc1oc2c(cc(NS(=O)(=O)c3ccc4c5c(cccc35)C(=O)N4)c3ccccc32)c1C(=O)OC(C)C | -68.8
O=C(Nc1ccc(C(=O)N2CCOCC2)cc1)Nc1cccc(Cl)c1 | -139.1
COc1ccccc1C(=O)Nc1ccc2oc(-c3ccc(F)cc3)nc2c1 | -201
CC(C)OCCCNc1ncnc2c1[nH]c1ccccc12 | -178
Cc1ccc(C(=O)Oc2ccc(-c3nccc(-c4ccccn4)n3)cc2)cc1 | -144.0
COC(=O)c1ccc(N=Cc2c(C(F)(F)F)[nH][nH]c2=O)cc1 | -135.2
CCOC(=O)c1sc(NC(=O)CNCc2ccccn2)c(C(=O)OCC)c1C | –
C#CCn1c(=NC(=O)c2ccc(Br)s2)sc2cccc(OC)c21 | -113.0
COc1ccc(-c2oc3ccc(N4CCOCC4)cc3c2C#CCO)cc1 | -91.9
COCCCNC(=S)NNC(=S)Nc1ccccc1 | -65
CC1CCC(NC(=O)CCNC(=O)c2ccc(Br)cc2)CC1 (stereo not given) | -70.6
O=S(=O)(Cc1nc2ccccc2s1)c1ccccc1 | -68.7
CC1CCC(NC(=O)Nc2cccs2)CC1 (stereo not given) | -107.3
Cc1[nH]c2ccccc2c1C(=O)/C=C/c1ccccc1 | -98.2
CCOC(=O)CNC(=O)c1sc(NC(=O)c2ccccc2F)nc1C | -150.9
Cc1nc(SCc2ccccc2)nc2c1CCC2 | -115
